20 molecules from PubChem BioAssay (EPA / NIEHS) can be followed below.

Assay [1] deals with Estrogen receptor beta (Homo sapiens) (UniProt Q92731). Briefly: OT_ER_ERbERb_0480: Odyssey Thera (OT) 8-hour HEK293T Protein-Complementation Assay for Estrogen Receptor-beta/-beta Homodimer (AID 2283357).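 Further: active means signal gain over DMSO baseline.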 The procedure, abridged:
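Cells (HEK293T, stable ER-beta LBD PCA pair) are treated 8 hours, fixed and Draq5-stained; signal is fluorescence intensity increase relative to vehicle, fitted in the gain direction.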

For assay [2], the target named is Retinoic acid receptor alpha (Homo sapiens) (UniProt P10276). Briefly: NVS_NR_hRAR_Antagonist: NovaScreen (NVS) Nuclear Receptor Binding Assay for human Retinoic Acid Alpha Receptor Antagonism (RAR) (AID 2283358). The procedure, abridged:
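TR-FRET, cell-free, antagonist format; 2 h incubation after dosing; DMSO = baseline; signal loss fitted; 25 uM duplicate primary, then conc. series.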

The target of the next assay is PGR (gene 5241) (UniProt P06401). Briefly: NVS_NR_hPR: NovaScreen (NVS) Nuclear Receptor Binding Assay for human Progestron Receptor (PR) (AID 2283360).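 Further: active means loss of bound radioligand signal versus DMSO baseline.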 In a few lines: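 Radioligand competition binding on receptor extracted from T47D cells, read by scintillation counting 18 h after dosing. Loss of signal versus DMSO; primary screen in duplicate at 25 uM, actives followed in concentration series.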
Chain of PGR (gene 5241) (P06401 whole entry, looked up): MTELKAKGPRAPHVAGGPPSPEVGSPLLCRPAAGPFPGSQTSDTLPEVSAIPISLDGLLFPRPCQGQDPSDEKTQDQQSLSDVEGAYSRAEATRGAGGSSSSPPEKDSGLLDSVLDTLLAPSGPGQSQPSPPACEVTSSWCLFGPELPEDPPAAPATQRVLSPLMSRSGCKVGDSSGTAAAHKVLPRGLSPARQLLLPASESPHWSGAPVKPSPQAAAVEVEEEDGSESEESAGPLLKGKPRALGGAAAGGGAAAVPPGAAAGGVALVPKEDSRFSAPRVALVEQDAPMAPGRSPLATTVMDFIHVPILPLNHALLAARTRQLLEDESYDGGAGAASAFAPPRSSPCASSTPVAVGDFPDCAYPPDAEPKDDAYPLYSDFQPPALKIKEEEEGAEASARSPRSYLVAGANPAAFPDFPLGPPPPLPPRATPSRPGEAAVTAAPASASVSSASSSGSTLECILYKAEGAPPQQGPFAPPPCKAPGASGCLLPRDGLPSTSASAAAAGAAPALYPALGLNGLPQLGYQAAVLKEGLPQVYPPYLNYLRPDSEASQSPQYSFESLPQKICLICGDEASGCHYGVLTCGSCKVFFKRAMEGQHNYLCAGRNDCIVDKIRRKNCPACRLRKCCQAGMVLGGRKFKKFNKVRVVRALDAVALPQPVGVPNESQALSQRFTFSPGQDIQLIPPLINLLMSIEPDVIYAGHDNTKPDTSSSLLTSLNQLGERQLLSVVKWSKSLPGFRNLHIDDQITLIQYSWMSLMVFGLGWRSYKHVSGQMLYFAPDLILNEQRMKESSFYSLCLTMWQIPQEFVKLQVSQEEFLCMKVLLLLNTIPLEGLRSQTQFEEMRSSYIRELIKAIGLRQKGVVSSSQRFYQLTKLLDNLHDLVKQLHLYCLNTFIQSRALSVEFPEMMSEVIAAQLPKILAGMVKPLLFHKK

Assay [3] concerns the target human Dopamine Transporter (DAT), SLC6A3 (gene 6531) (UniProt Q01959). Briefly: NVS_TR_hDAT: NovaScreen (NVS) Transporter Assay for human Dopamine Transporter (DAT) (AID 2283374).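 Further: activity means loss of bound radioligand signal relative to DMSO.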 In a few lines: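 Test chemicals were first screened in duplicate at 25 uM, with actives retested as concentration series. Displacement of a specific radioligand from cell-free human dopamine transporter was measured after 1 h by filtration and scintillation counting.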

Assay [4] deals with human Thyroid Receptor Alpha (TRa), THRA (gene 7067) (UniProt P10827). Briefly: NVS_NR_hTRa_Antagonist: NovaScreen (NVS) Nuclear Receptor Binding Assay for human Thyroid Receptor Alpha Antagonism (TRa) (AID 2283362).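 Further: activity is loss of signal relative to DMSO baseline.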 In a few lines: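 Extracted protein, cell-free; 1 h incubation after dosing; AlphaLISA chemiluminescence binding readout. DMSO = baseline/neg ctrl; signal loss = activity. Primary: duplicate, 25 uM; secondary: conc. series on actives.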
Chain of human Thyroid Receptor Alpha (TRa), THRA (gene 7067) (P10827 whole entry, looked up): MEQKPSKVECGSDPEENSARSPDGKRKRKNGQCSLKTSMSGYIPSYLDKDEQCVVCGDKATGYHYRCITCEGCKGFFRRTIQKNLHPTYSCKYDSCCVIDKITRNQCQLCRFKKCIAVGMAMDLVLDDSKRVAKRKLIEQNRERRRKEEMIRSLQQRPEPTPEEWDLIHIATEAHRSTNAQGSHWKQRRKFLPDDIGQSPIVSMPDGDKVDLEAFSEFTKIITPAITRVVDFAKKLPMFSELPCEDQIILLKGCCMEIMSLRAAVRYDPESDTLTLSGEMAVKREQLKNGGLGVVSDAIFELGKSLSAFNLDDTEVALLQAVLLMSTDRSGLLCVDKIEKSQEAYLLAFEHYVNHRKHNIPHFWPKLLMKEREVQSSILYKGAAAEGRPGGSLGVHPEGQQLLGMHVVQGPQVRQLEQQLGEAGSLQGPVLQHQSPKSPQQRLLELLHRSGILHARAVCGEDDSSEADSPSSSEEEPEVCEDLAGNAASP

Assay [5] has as its target Glucocorticoid receptor (Homo sapiens) (UniProt P04150). Briefly: NVS_NR_hGR: NovaScreen (NVS) Nuclear Receptor Binding Assay for human Glucocorticoid Receptor (GR) (AID 2283363).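 On AC50: activity is loss of specific radioligand binding signal relative to DMSO.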 In a few lines:
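Competitive displacement of a labelled ligand was measured on cell-free receptor preparations after 16 h exposure. Initial testing used 25 uM in duplicate with plate controls; confirmed actives went into concentration series.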

In assay [6] the target is rat Androgen Receptor (AR), Ar (gene 24208) (UniProt P15207). Briefly: NVS_NR_rAR: NovaScreen (NVS) Nuclear Receptor Binding Assay for rat Androgen Receptor (AR) (AID 2283366). The procedure, abridged:
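Cell-free radioligand binding on extracts of prostate from testosterone-pretreated rats, read by filter-based scintillation counting 18 h after dosing. Loss of bound signal fitted positively versus DMSO; primary screen in duplicate at 25 uM, actives followed up in concentration series.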

The target of assay [7] is Peroxisome proliferator-activated receptor gamma (Homo sapiens) (UniProt P37231). Briefly: NVS_NR_hPPARg: NovaScreen (NVS) Nuclear Receptor Binding Assay for human Peroxisome Proliferator-activated Receptor gamma (PPARg) (AID 2283370). In a few lines:
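Chemicals were tested first in duplicate at 25 uM, then in concentration series if active. Binding to cell-free PPARg protein was measured by fluorescence polarization after 2 h, with loss of signal scored against DMSO.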

Assay [8] concerns the target Norway rat Vesicular Monoamine Transporter (VMAT2), neurotransmitter transporter, Slc18a2 (gene 25549) (UniProt Q01827). Briefly: NVS_TR_rVMAT2: NovaScreen (NVS) Transporter Assay for Norway rat Vesicular Monoamine Transporter (VMAT2), neurotransmitter transporter (AID 2283376).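 Further: actives lower the bound radioligand signal below the DMSO level.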 The procedure, abridged: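 Tissue: rat forebrain extract. Format: competitive radioligand binding, cell-free. Timepoint: 1 h. Readout: filter radiodetection/scintillation. Screen: 25 uM in duplicate, then concentration series for actives. Baseline: DMSO.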

Assay [9] has as its target human Norepinephrine Transporter (NET), SLC6A2 (gene 6530) (UniProt P23975). Briefly: NVS_TR_hNET: NovaScreen (NVS) Transporter Assay for human Norepinephrine Transporter (NET) (AID 2283377).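 Further: cell-free membrane protein extracted from CHO cells expressing human NET; displacement of radioligand from human NET seen as loss of scintillation signal.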 The procedure, abridged:
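Scintillation counts of filter-retained radioligand served as the readout, taken 1 h post-dosing in a cell-free CHO-derived system. Test chemicals ran first at 25 uM in duplicate; confirmed hits were retested across concentrations.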

Assay [10] concerns guinea pig Dopamine Transporter (DAT), gene 100714898. Briefly: NVS_TR_gDAT: NovaScreen (NVS) Transporter Assay for guinea pig Dopamine Transporter (DAT) (AID 2283369).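 Further: active compounds lower bound radioligand signal relative to DMSO.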 The procedure, abridged:
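Scintillation counts of filter-retained radioligand report binding to guinea pig striatal membranes after 2 h. Activity scored as signal loss relative to DMSO, first at 25 uM in duplicate, then in concentration series to 50 uM.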

For assay [11], the target named is human Peroxisome Proliferator-activated Receptor alpha (PPARa), PPARA (gene 5465) (UniProt Q07869). Briefly: NVS_NR_hPPARa: NovaScreen (NVS) Nuclear Receptor Binding Assay for human Peroxisome Proliferator-activated Receptor alpha (PPARa) (AID 2283359).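 Further: activity means loss of TR-FRET signal versus DMSO baseline.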 In a few lines: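 Chemicals were first screened in duplicate at 25 uM, and active ones were retested across concentration series. Binding was monitored by TR-FRET one hour after dosing, with decreased signal against DMSO counted as activity.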

For assay [12], the target named is guinea pig Sigma Receptor, Non-selective Binding, SIGMAR1 (gene 100135589) (UniProt Q60492). Briefly: NVS_OR_gSIGMA_NonSelective: NovaScreen (NVS) Nuclear Receptor Binding Assay for guinea pig Sigma Receptor, Non-selective Binding (AID 2283367). The procedure, abridged:
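gp brain membr., radioligand displacement, 1 h, filtration + scint. counting; DMSO = baseline; 25 uM x2 primary, conc.-response confirm.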

Assay [13] has as its target human Serotonin Transporter (SERT), SLC6A4 (gene 6532) (UniProt P31645). Briefly: NVS_TR_hSERT: NovaScreen (NVS) Transporter Assay for human Serotonin Transporter (SERT) (AID 2283372). The procedure, abridged: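 Radioligand binding to native SERT in human platelet membranes, read by filter-based scintillation counting 1 h after dosing. Primary screen in duplicate at 25 uM; actives followed up in concentration series; loss of signal versus DMSO baseline.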

In assay [14] the target is rat Serotonin Transporter (SERT), Slc6a4 (gene 25553) (UniProt P31652). Briefly: NVS_TR_rSERT: NovaScreen (NVS) Transporter Assay for rat Serotonin Transporter (SERT) (AID 2283375). The procedure, abridged: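 Filtration-based radiodetection quantified loss of specific radioligand binding in rat forebrain membranes after 1 hour of chemical exposure, relative to DMSO. Chemicals were first tested in duplicate at 25 uM.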

Assay [15] addresses mouse Estrogen Receptor alpha (Era), Esr1 (gene 13982) (UniProt P19785). Briefly: NVS_NR_mERa: NovaScreen (NVS) Nuclear Receptor Binding Assay for mouse Estrogen Receptor alpha (Era) (AID 2283378).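 Further: hit means loss of bound radioligand signal relative to DMSO.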 The procedure, abridged: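 Extracted mouse Era incubated with tritiated or iodinated radioligand plus test chemical, 18 h. Bound fraction separated on filters, counted by scintillation. DMSO = negative control/baseline; duplicate single-point at 25 uM, then concentration-response follow-up.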

Each structure is given as a SMILES string. Inconclusive results are not listed. The source made the active and inactive calls. How the source made its calls: active means hit-call score of the fitted dose curve at least 0.9, where 1 is the maximum; inconclusive means response in the unintended direction; inactive means score below 0.9.

For orientation: AC50 means the concentration at which the activity in the assay is half-maximal.

Chain of human Dopamine Transporter (DAT), SLC6A3 (gene 6531) (Q01959 whole entry, looked up): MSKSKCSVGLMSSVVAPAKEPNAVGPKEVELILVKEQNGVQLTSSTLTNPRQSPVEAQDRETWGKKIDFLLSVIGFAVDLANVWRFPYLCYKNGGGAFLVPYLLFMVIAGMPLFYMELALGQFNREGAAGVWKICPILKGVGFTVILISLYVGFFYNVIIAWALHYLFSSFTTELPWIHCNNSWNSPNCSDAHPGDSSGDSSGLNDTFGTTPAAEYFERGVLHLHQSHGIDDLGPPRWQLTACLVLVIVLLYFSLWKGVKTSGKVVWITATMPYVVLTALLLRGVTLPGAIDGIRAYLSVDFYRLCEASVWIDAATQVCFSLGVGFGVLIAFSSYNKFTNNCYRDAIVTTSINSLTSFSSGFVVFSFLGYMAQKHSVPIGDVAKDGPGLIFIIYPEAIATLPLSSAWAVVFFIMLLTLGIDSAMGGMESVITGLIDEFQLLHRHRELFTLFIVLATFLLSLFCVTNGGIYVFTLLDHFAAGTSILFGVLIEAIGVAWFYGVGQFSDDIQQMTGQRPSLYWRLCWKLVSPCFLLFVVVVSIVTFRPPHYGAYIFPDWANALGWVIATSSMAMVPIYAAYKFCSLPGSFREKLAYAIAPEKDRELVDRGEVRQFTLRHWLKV
Chain of Glucocorticoid receptor (Homo sapiens) (P04150 whole entry, looked up): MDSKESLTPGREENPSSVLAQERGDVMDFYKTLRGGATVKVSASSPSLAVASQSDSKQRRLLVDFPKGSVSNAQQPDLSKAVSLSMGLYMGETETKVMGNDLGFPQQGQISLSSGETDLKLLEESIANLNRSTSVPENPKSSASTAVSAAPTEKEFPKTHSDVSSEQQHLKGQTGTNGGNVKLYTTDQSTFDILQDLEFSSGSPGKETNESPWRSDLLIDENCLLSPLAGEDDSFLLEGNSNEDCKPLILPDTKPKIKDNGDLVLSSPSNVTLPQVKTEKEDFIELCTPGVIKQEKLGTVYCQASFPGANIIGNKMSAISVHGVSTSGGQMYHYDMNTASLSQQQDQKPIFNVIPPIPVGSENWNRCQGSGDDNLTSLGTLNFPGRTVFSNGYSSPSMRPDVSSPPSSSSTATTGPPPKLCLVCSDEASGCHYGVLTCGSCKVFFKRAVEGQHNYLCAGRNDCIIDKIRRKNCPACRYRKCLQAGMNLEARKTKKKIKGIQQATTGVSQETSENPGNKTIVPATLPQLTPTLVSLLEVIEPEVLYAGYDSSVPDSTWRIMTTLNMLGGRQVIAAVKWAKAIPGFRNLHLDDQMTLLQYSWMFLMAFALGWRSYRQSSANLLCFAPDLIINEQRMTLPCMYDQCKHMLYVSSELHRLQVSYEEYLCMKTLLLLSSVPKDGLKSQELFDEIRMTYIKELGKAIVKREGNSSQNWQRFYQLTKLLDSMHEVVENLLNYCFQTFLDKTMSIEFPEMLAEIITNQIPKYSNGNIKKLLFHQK
Chain of Retinoic acid receptor alpha (Homo sapiens) (P10276 whole entry, looked up): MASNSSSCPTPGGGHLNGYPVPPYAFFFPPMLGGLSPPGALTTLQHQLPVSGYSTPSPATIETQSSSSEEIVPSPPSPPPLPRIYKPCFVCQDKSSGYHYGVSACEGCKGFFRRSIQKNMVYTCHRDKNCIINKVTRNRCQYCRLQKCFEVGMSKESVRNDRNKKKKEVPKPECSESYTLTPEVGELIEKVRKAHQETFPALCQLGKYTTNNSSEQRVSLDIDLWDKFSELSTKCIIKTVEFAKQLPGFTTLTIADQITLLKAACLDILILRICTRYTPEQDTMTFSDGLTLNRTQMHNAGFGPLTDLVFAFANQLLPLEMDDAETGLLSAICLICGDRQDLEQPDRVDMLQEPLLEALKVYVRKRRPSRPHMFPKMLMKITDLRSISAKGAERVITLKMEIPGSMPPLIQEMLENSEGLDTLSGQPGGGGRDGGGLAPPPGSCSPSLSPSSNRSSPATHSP
Chain of Estrogen receptor beta (Homo sapiens) (Q92731 whole entry, looked up, the tested form may be a part): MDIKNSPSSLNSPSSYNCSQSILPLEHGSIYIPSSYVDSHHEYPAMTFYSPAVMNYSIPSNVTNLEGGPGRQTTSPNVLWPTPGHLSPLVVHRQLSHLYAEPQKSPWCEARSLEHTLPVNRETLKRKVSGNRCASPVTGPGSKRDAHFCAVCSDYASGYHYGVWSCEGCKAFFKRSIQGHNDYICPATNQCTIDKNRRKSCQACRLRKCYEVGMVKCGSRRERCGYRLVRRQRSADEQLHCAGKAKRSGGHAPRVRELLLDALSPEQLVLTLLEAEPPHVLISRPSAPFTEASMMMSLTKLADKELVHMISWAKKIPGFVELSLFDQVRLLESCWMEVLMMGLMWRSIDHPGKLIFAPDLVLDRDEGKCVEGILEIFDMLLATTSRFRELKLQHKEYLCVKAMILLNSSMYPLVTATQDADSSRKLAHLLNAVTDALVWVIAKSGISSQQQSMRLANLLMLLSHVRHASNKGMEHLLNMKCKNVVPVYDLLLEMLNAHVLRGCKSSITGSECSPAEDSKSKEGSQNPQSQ
Chain of Peroxisome proliferator-activated receptor gamma (Homo sapiens) (P37231 whole entry, looked up): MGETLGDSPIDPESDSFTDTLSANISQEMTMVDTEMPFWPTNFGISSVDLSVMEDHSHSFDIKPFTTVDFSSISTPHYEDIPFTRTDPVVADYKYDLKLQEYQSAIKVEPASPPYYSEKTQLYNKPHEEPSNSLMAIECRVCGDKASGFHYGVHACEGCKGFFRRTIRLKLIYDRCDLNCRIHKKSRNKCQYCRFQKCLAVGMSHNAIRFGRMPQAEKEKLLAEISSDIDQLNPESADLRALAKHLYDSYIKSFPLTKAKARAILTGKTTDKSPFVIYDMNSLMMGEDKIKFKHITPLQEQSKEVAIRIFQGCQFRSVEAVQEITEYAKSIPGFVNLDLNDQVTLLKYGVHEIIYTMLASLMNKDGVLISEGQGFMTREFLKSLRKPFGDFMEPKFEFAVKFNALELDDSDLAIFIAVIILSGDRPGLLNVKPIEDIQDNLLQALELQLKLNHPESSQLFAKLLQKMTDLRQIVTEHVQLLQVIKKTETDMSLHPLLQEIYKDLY
Chain of Norway rat Vesicular Monoamine Transporter (VMAT2), neurotransmitter transporter, Slc18a2 (gene 25549) (Q01827 whole entry, looked up): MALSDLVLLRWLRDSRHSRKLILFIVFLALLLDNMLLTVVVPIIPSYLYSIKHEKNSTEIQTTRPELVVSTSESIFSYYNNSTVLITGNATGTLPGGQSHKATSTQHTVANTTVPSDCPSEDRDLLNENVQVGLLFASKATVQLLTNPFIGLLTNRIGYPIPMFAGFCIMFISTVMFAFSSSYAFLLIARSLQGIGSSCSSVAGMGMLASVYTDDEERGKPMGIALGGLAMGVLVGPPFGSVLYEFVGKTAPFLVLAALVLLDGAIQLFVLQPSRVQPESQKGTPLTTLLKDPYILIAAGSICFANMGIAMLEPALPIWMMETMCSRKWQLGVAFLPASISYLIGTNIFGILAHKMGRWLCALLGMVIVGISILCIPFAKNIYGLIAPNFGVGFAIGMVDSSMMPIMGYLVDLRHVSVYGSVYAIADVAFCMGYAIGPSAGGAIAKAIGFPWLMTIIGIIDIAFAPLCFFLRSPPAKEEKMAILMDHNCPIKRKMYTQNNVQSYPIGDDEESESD

For `CCOP(=O)(OCC)Oc1nc(Cl)c(Cl)cc1Cl`, the call (in assay [1]; in assay [2]; in the assay with PGR (gene 5241); in assay [3]) was inactive.

Turning to `COc1cc(Cl)c(OC)cc1Cl`, in assay [1], the molecule was classed as inactive.

Take `Nc1cnn(-c2ccccc2)c(=O)c1Cl`: in [1], the result was inactive.

Turning to `CS(=O)(=O)c1ccc(C(=O)C2C(=O)CCCC2=O)c([N+](=O)[O-])c1`, the molecule was classed as inactive in assay [1].

In the case of `CCCCC(O)(Cn1cncn1)c1ccc(Cl)cc1Cl` (stereo not given), the outcome (in assay [1]; in the assay with PGR (gene 5241); in [4]; in assay [6]; in assay [7]) was inactive. The AC50 in assay [5] is 1.29 µM (active); in [3], 2.25 µM (active); in [8], 15 µM (active); in [9] it was 13.3 µM (active).

`Cc1nc(N(C)C)nc(OC(=O)N(C)C)c1C`: the result in assay [1] was inactive.

For `CS(=O)(=O)c1cc(C(F)(F)F)ccc1C(=O)c1cnoc1C1CC1`, the molecule was called inactive in assay [1] and in [2].

Consider `Clc1nc(Cl)nc(Nc2ccccc2Cl)n1`, for which the molecule was classed as inactive in assay [1] and in assay [8]. Moreover, the AC50 in assay [4] is 25 µM (active).

Turning to `COCc1cnc(C2=NC(C)(C(C)C)C(=O)N2)c(C(=O)O)c1` (stereo not given), the result in assay [1] and in [2] was inactive.

Take `CC(C)N1C(=O)N(c2ccccc2)CSC1=NC(C)(C)C`: the AC50 in assay [1] was 21.1 µM (active).

With `O=c1n(Cl)c(=O)n(Cl)c(=O)n1Cl`, the molecule was classed as inactive in [1] and in assay [2].

For `COC(=O)NS(=O)(=O)c1ccc(N)cc1`, in assay [1], the molecule was classed as inactive.

Take `Cc1cnc(C2=NC(C)(C(C)C)C(=O)N2)c(C(=O)O)c1` (stereo not given): the call in assay [1] and in [4] was inactive.

As for `COc1ccc(-c2ccccc2)cc1NNC(=O)OC(C)C`, in [1], the outcome was inactive.

With `CC1(C)C(C=C(Cl)Cl)C1C(=O)OC(C#N)c1cccc(Oc2ccccc2)c1` (stereo not given), the outcome (in assay [1]; in assay [2]; with PGR (gene 5241); in assay [5]) was inactive. The values for the concentration at half-maximal activity (AC50) in assay [10], in assay [3] and in assay [9] were 9.19 µM (active), 6.48 µM (active) and 12.2 µM (active), respectively.

For the molecule `CCOC(=O)C(C)OC(=O)c1cc(Oc2ccc(C(F)(F)F)cc2Cl)ccc1[N+](=O)[O-]` (stereo not given), the result (in assay [1]; in assay [2]; in assay [11]; in the assay with PGR (gene 5241); in assay [4]; in assay [5]) was inactive. Also, the molecule was called inactive in assay [12], in [10], in assay [7], in [13] and in [14]. Further, the AC50 in assay [3] was 7.94 µM (active).

Take `O=C(O)c1c(Cl)ccc2cc(Cl)cnc12`: the call in assay [1] was inactive.

As to `COC(=O)c1c(C(F)F)nc(C(F)(F)F)c(C2=NCCS2)c1CC(C)C`, the call in assay [1] was inactive.

As to `CCOc1cc(C(C)(C)C)ccc1C1COC(c2c(F)cccc2F)=N1` (stereo not given), the molecule was called inactive in assay [1], in [2], in [10] and in assay [3].

Turning to `CCCC(=NOCC)C1=C(O)CC(CC(C)SCC)CC1=O` (stereo not given), the result in [1], in assay [2], in assay [7] and in [15] was inactive.
